{"source": "PubChem BioAssay (NCI)", "note": "The panel holds about 83,000 compounds, 20% with a hit somewhere; the sample as a whole holds those more often.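 Single-dose data. Exposure time 48 hours. Values below 10 considered active.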 A number with no mark means an inactive call. The source made the active and inactive calls.", "data": [{"system": "A498 renal", "assay": "NCI-60 one-dose screen, 48 h (100 = growth as untreated, 0 = no growth, -100 = all killed)", "conditions": "10 µM", "procedure": "Growth inhibition of the A498 human tumor cell line is measured as a screen for anti-cancer activity. Cells are grown in 96 well plates and exposed to the test compound for 48 hours. Compounds are tested at a single concentration, which is 10^-5 M for most compounds. The reported endpoint is percent growth (GI% or GIPRCNT), where numbers from 0 - 100% represent growth inhibition, and numbers from -100% - 0 represent cell death. For example, a value of 40 represents 60% growth inhibition. A value of 0 means no net growth occurred over the course of the experiment. A value of -40 indicates 40% of cells at the beginning of the experiment died by the end of the experiment. A value of -100 means all cells are dead at the end of the experiment.\nNCI-60 Human Tumor Cell Lines Screen was performed using the standard one-dose NCI protocol, which is described in more detail at https://dtp.cancer.gov/discovery_development/nci-60/default.htm.\nCompounds with GIPRCNT values below 10 were considered active. Activity score was based on GIPRCNT using the following formula: […]\nScore is 0 for GIPRCNT values of 100 or above, 50 for GIPRCNT values of 0, and 100 for GIPRCNT values of -100.", "values": [{"smiles": "O=C(CC1(O)C(=O)Nc2ccc(Br)cc21)c1ccc(C(=O)NCC2CCC3(CC2)OOC2(CCCCC2)OO3)cc1", "note": "(stereo not given)", "growth": "84.7%"}, {"smiles": "c1cnc2[nH]cc(-c3csc(-c4cn(CCCCN5CCOCC5)c5ccccc45)n3)c2c1", "growth": "56.8%"}, {"smiles": "CCCC(=O)O[C@@H]1C[C@H]2C[C@@H](O[C@@H]3O[C@@H](C)[C@@H](O)[C@@H](O)[C@H]3OC)C[C@@H](C[C@@H](C)/C=C/C=C\\C[C@@H]3O[C@@H](C[C@@H]3C)[C@@H](O)C[C@H]3C[C@@]1(O)C(=O)O3)O2", "growth": "79.9%"}, {"smiles": "O=P(N1CC1)(N1CC1)N1CCc2ccccc21", "growth": "106%"}, {"smiles": "O=C(CCCC1CCCCC1)OCC(Cl)(Cl)Cl", "growth": "60.6%"}, {"smiles": "O=C1C(=Cc2cn(Cc3ccccc3)c3ccccc23)C(=O)N(Cc2ccccc2)C(=O)N1Cc1ccccc1", "growth": "-95.7% (active)"}, {"smiles": "CC12CCC3C(CCC4Cc5[nH]c6ccccc6c5CC43C)C1CCC2O", "note": "(stereo not given)", "growth": "31.8%"}, {"smiles": "CC[C@H](C)[C@H](NC(=O)NC(C)(C)C)C(=O)N(C)[C@H](C[C@@H](OC(C)=O)c1nc(C(=O)N[C@@H](Cc2ccccc2)C[C@H](C)C(=O)OC)cs1)C(C)C", "growth": "-10% (active)"}, {"smiles": "CCOC(=O)CCC(NC(=O)C(Cc1ccc(N(CCCl)CCCl)cc1)NC=O)C(=O)OCC", "note": "(stereo not given)", "growth": "128%"}, {"smiles": "CCn1nccc1NC(=O)C(=O)c1cn(Cc2ccc(F)cc2)c2cccc(OC)c12", "growth": "94.1%"}, {"smiles": "C/C=C(\\C)C(=O)O[C@@H]1C(O)[C@H]2OC(COC(=O)CCC(=O)CCCCCC[C@H](CCCCC)O[C@@H]3OC(C)[C@H](OC(C)=O)C(O)[C@H]3O2)[C@H]1OC(=O)/C=C/c1ccccc1", "note": "(stereo not given in full)", "growth": "14.8%"}, {"smiles": "O=C1N[C@@H]2[C@@H](O)[C@@H](O)[C@H](O)C[C@H]2c2cc3c(c(O)c21)OCO3", "growth": "-53.4% (active)"}, {"smiles": "CCC(O)(CN)c1ccccc1", "note": "(stereo not given)", "growth": "86.7%"}, {"smiles": "CN[C@@]1(c2ccccc2Cl)CCCC[C@@H]1NCC1CCCO1", "note": "(stereo not given in full)", "growth": "94.4%"}, {"smiles": "O=C(CCCCCCC(=O)Nc1ccc(N(CCCl)CCCl)cc1)NO", "growth": "54.1%"}, {"smiles": "CNC(=O)Oc1ccc(C(C)(C)C)cc1OC(=O)NC", "growth": "98.8%"}, {"smiles": "CC12CCC3C(CCC4=CC(=O)CCC43CF)C1CCC2=O", "note": "(stereo not given)", "growth": "111%"}, {"smiles": "CC[C@H](C)[C@H](NC(=O)C12C3C4C1C1C2C3C41NC(C)=O)C(=O)N(C)[C@H](C[C@@H](OC(C)=O)c1nc(C(=O)N[C@@H](Cc2ccccc2)C[C@H](C)C(=O)OC)cs1)C(C)C", "note": "(stereo not given in full)", "growth": "-10.4% (active)"}, {"smiles": "OCCNC(Cc1ccccc1)c1ccc2c(c1)OCO2", "note": "(stereo not given)", "growth": "86.5%"}, {"smiles": "C/C(Cc1ccc(Cl)cc1)=C(\\c1ccc(OCCN2CCOCC2)cc1)c1ccc(OC(=O)Cc2ccccc2)cc1", "growth": "98.6%"}, {"smiles": "N#CC1(C#N)C(c2ccc(N(CCCl)CCCl)cc2)OC23CCCCC2C1(C#N)C(=N)O3", "note": "(stereo not given)", "growth": "56.6%"}, {"smiles": "CC(=O)Nc1nc2c(s1)CC[C@@]1(C)C2=CC[C@H]2[C@@H]3CC[C@H](O)[C@@]3(C)CC[C@@H]21", "growth": "67.8%"}, {"smiles": "Clc1ccc2nnnn2n1", "growth": "78.7%"}, {"smiles": "O=C(CC1(O)C(=O)Nc2ccccc21)c1ccc(C(=O)NCC2CCC3(CC2)OOC2(CCCCC2)OO3)cc1", "note": "(stereo not given)", "growth": "93.7%"}, {"smiles": "COc1ccc(/C=C\\c2cc(OC)c(OC)c(OC)c2)cc1OCC(=O)Nc1nc2ccc(C(F)(F)F)cc2s1", "growth": "14.3%"}, {"smiles": "O=C1NC(=O)C(=Cc2ccc(OCCCCC3CCCCC3)c(Cl)c2)C(=O)N1", "growth": "82.7%"}, {"smiles": "COP(=O)(OC)C(O)c1ccc(Cl)cc1", "note": "(stereo not given)", "growth": "98.5%"}, {"smiles": "Brc1ccc2c(c1)c(-c1nc(-c3c[nH]c4ncccc34)cs1)cn2CCN1CCCCC1", "growth": "95.7%"}, {"smiles": "COc1ccc(Nc2ccc([N+](=O)[O-])cc2[N+](=O)[O-])cc1CN(CCCl)CCCl", "growth": "18.5%"}, {"smiles": "COC(=O)[C@@H](C)C[C@H](Cc1ccccc1)NC(=O)c1nc([C@@H](C[C@H](C(C)C)N(C)C(=O)[C@@H](NC(=O)[C@H]2CCCN2C)C(C)C)OC(C)=O)sc1C", "growth": "-2.29% (active)"}, {"smiles": "C1CCC([PH+](C2CCCCC2)C2CCCCC2[PH+](C2CCCCC2)C2CCCCC2)CC1.[Au].[CH-]1CCCCC1CC1CCCC[N-]1", "note": "(stereo not given)", "growth": "-91.6% (active)"}, {"smiles": "COc1ccc(/C=C\\c2cc(OC)c(OC)c(OC)c2)cc1OCC(=O)Nc1nc2ccc(OC(F)(F)F)cc2s1", "growth": "30.2%"}, {"smiles": "COC(=O)C1CCC(NC(=O)c2csc([C@@H](C[C@H](C(C)C)N(C)C(=O)[C@@H](NC(=O)[C@H]3CCCCN3C)C(C)C)OC(C)=O)n2)CC1", "note": "(stereo not given in full)", "growth": "-6.6% (active)"}, {"smiles": "COC(=O)CCC1=C(C)c2cc3[n-]c(cc4nc(cc5[n-]c(cc1n2)c(CCC(=O)OC)c5C)C=C4C)cc3C.[Cd+2]", "growth": "34.4%"}, {"smiles": "CC1=C(CN)C2=C(C)C3(CC3)[C@@](C)(O)C(=O)C2=C1", "growth": "68.6%"}, {"smiles": "COc1cccc2c1c(C(=O)C(=O)Nc1ccn[nH]1)cn2Cc1ccc(F)cc1", "growth": "-72.9% (active)"}, {"smiles": "C#Cc1ccc2c(c1)C(c1ccccc1F)=NCC(=O)N2C", "growth": "19.2%"}, {"smiles": "CCCCCSC1C2C(=O)C(Br)=CC13CCNc1c(O)c4c5c(c13)=[N+]2CCC=5C=N4", "note": "(stereo not given)", "growth": "12.2%"}, {"smiles": "O=P1(NCCCl)OCCCN1CCCl", "note": "(stereo not given)", "growth": "108%"}, {"smiles": "O=C(CC1(O)C(=O)N(Cc2ccccc2)c2ccccc21)c1ccc(C(=O)NCC2CCC3(CC2)OOC2(CCCCC2)OO3)cc1", "note": "(stereo not given)", "growth": "-88.7% (active)"}]}]}
